Our source for the outcome values is PubChem BioAssay.

Potency and affinity values are given separately. Calls of active or inactive are those of the source. Entries that show only a call come without a potency. No cut-off is given here; in the data, nearly all actives have IC50 up to about 0.98 µM.

The target of this experiment is Calcium-dependent protein kinase 1 (Plasmodium falciparum (isolate 3D7)) (UniProt P62344). Description: PfCDPK1 kinase inhibitors, biochemical, TCAMS library (AID 1159585).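 Note: inhibitors leave more ATP so luminescence rises with inhibition.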 The settings on record: recombinant PfCDPK1, Kinase-Glo ATP depletion luminescence. Background: In Kinase-Glo more light means more ATP remaining.
Sequence of Calcium-dependent protein kinase 1 (Plasmodium falciparum (isolate 3D7)) (P62344 whole entry, looked up): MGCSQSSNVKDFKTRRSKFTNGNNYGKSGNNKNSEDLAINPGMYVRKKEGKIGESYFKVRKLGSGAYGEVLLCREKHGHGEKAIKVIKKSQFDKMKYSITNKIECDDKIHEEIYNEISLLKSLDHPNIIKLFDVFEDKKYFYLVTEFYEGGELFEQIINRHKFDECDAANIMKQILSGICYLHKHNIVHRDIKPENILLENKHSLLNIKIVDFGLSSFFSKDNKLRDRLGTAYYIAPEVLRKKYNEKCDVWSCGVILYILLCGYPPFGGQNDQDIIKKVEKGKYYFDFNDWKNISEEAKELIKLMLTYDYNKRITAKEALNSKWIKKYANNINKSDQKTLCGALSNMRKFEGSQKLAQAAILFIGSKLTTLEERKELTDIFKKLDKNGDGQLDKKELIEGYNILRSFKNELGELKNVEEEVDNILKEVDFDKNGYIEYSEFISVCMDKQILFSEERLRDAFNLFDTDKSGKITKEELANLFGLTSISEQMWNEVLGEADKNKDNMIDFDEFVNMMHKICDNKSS
As for `Nc1nc(N)c2c(Oc3ccc(Cl)c(Cl)c3)cccc2n1`, the outcome was inactive. As for `COc1ccc(OC)c(Cc2c(C)nc3nc(N)nc(N)c3c2C)c1`, the entry is “inactive”; as for `CC(C)(C)c1ccc(-c2nc3c(ccc4nc(N)nc(N)c43)[nH]2)cc1`, “inactive”; as for `CC(=O)Nc1ccc(OCCCCCOc2ccc(NC(C)=O)cc2Cl)c(Cl)c1`, “inactive”.

For the molecule `CCOc1cc(Cc2cnc(N)nc2N)ccc1OC`, the result was inactive. The entry for `CCCCNCc1ccc(OCc2cccc(COc3ccc(CNCCCC)cc3I)c2)c(I)c1` is “inactive”; for `COc1cc(Cc2cnc(N)nc2N)cc(OCCCCc2ccc([N+](=O)[O-])cc2)c1OC` it is “inactive”; for `CC(C)c1ccc2c(c1)C(=O)c1ccc(C(=O)O)cc1S2(=O)=O` it is “inactive”. As for `Nc1ncc(-c2ccc(S(=O)(=O)Nc3ccc(C(=O)N[C@@H](CCC(=O)O)C(=O)O)cc3)cc2)c(=O)[nH]1`, the entry is “inactive”; as for `Cn1c(=N)cc(-c2cccc(I)c2)c2c(=O)[nH]c(N)nc21`, “inactive”; as for `Nc1nc(N)c2c(ccc3c2ccn3Cc2ccc(Br)cc2)n1`, “inactive”.

With `COc1ccc(OC)c(CC2c3ccc(Br)c(O)c3CCN2C)c1` (configuration not stated), the outcome was inactive. As for `Oc1cc2ccccc2cc1CNC1CCCCC1`, the entry is “inactive”; as for `COc1ccccc1-c1nc2c(ccc3nc(N)nc(N)c32)[nH]1`, “inactive”; as for `Nc1nc(N)c2c(Oc3cc(Cl)c(Cl)c(Cl)c3)cccc2n1`, “inactive”. The entry for `Cc1nc(C)c(-c2ccc(Oc3ccc(OC(F)(F)F)cc3)cc2)c(OC(=O)c2ccc(CN(C)C)cc2)c1Cl` is “inactive”; for `CN(C)S(=O)(=O)n1ncc2c3c(N)nc(N)nc3ccc21` it is “inactive”.
